Measurements as given in the supplement of paper PMC8728848.
Shown is part of a subset that was picked to be rich in the strongest signals.

Assays:
Experiment in all cases: glycan array binding signal (z-score within array); higher = stronger binding
Conditions in all cases: glycan notation: IUPAC condensed, linker removed
[1] = target: Fuc(a1-2)Gal
Procedure, shortened: (§1)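 Columns mapping to the same glycan were averaged after glycan names were converted to IUPAC-condensed notation. The data come from 3228 arrays in the Consortium for Functional Glycomics database, limited to those with an available protein sequence. Binding is reported as a within-array Z-score averaged across arrays of one protein sequence and across linkers.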

[2] = target: Fuc(a1-2)Gal(b1-3)GalNAc(a1-3)[Fuc(a1-2)]Gal(b1-4)Glc
Procedure, shortened: as §1

[3] = target: Fuc(a1-2)Gal(b1-3)GalNAc(b1-3)Gal(a1-4)Gal(b1-4)Glc
Procedure, shortened: as §1

[4] = target: Fuc(a1-2)Gal(b1-3)GlcNAc6S
Procedure, shortened: as §1

[5] = target: Fuc(a1-2)Gal(b1-3)[Fuc(a1-4)]GlcNAc(b1-2)Man(a1-3)[Fuc(a1-2)Gal(b1-3)[Fuc(a1-4)]GlcNAc(b1-2)Man(a1-6)]Man(b1-4)GlcNAc(b1-4)[Fuc(a1-6)]GlcNAc(b1-4)[Fuc(a1-6)]GlcNAc
Procedure, shortened: as §1

[6] = target: Fuc(a1-2)Gal(b1-4)GlcNAc(b1-3)Gal(b1-4)GlcNAc
Procedure, shortened: as §1

[7] = target: Fuc(a1-2)Gal(b1-4)GlcNAc(b1-6)GalNAc
Procedure, shortened: as §1

[8] = target: Fuc(a1-2)Gal(b1-4)[Fuc(a1-3)]GlcNAc(b1-3)[Neu5Ac(a2-6)Gal(b1-4)GlcNAc(b1-6)]Gal(b1-4)Glc
Procedure, shortened: as §1

[9] = target: Fuc(a1-2)Gal6S(b1-4)Glc
Procedure, shortened: as §1

[10] = target: Fuc(a1-2)Gal6S(b1-4)Glc6S
Procedure, shortened: as §1

[11] = target: Fuc(a1-2)[Gal(a1-3)]Gal
Procedure, shortened: as §1

[12] = target: Fuc(a1-2)[Gal(a1-3)]Gal(b1-3)GlcNAc(b1-2)Man(a1-3)[Fuc(a1-2)[Gal(a1-3)]Gal(b1-3)GlcNAc(b1-2)Man(a1-6)]Man(b1-4)GlcNAc(b1-4)GlcNAc
Procedure, shortened: as §1

[13] = target: Fuc(a1-2)[Gal(a1-3)]Gal(b1-4)Glc
Procedure, shortened: as §1

[14] = target: Fuc(a1-2)[GalNAc(a1-3)]Gal(b1-3)GlcNAc(b1-6)GalNAc
Procedure, shortened: as §1

[15] = target: Fuc(a1-2)[GalNAc(a1-3)]Gal(b1-4)GlcNAc(b1-6)GalNAc
Procedure, shortened: as §1

[16] = target: Fuc(a1-2)[GalNAc(a1-4)]Gal(b1-4)GlcNAc
Procedure, shortened: as §1

[17] = target: Fuc(a1-2)[GalNAc(b1-3)]Gal
Procedure, shortened: as §1

[18] = target: Fuc(a1-3)[Gal(b1-4)]GlcNAc(b1-6)[Gal(b1-3)GlcNAc(b1-3)]Gal(b1-4)Glc
Procedure, shortened: as §1

[19] = target: Gal(a1-2)Gal
Procedure, shortened: as §1

[20] = target: Gal(a1-3)Gal(b1-4)GlcNAc(b1-2)Man
Procedure, shortened: as §1

[21] = target: Gal(a1-3)Gal(b1-4)GlcNAc(b1-6)GalNAc
Procedure, shortened: as §1

[22] = target: Gal(a1-4)Gal(b1-4)GlcNAc
Procedure, shortened: as §1

[23] = target: Gal(b1-3)Gal(b1-4)GlcNAc
Procedure, shortened: as §1

[24] = target: Gal(b1-3)GalNAc
Procedure, shortened: as §1

[25] = target: Gal(b1-3)GlcNAc(a1-3)Gal(b1-4)GlcNAc
Procedure, shortened: as §1

[26] = target: Gal(b1-3)GlcNAc(b1-3)Gal(b1-4)GlcNAc(b1-2)[Gal(b1-3)GlcNAc(b1-3)Gal(b1-4)GlcNAc(b1-6)]Man(a1-6)[Gal(b1-3)GlcNAc(b1-3)Gal(b1-4)GlcNAc(b1-2)Man(a1-3)]Man(b1-4)GlcNAc(b1-4)[Fuc(a1-6)]GlcNAc
Procedure, shortened: as §1

[27] = target: Gal(b1-3)GlcNAc(b1-6)GalNAc
Procedure, shortened: as §1

[28] = target: Gal(b1-3)GlcNAc6S
Procedure, shortened: as §1

[29] = target: Gal(b1-4)GlcNAc
Procedure, shortened: as §1

[30] = target: Gal(b1-4)GlcNAc(b1-3)Gal(b1-3)GalNAc
Procedure, shortened: as §1

B1: MGL (Homo sapiens), Q8IUN9 (protein)
chain: MTRTYENFQYLENKVKVQGFKNGPLPLQSLLQRLCSGPCHLLLSLGLGLLLLVIICVVGFQNSKFQRDLVTLRTDFSNFTSNTVAEIQALTSQGSSLEETIASLKAEVEGFKQERQAGVSELQEHTTQKAHLGHCPHCPSVCVPVHSEMLLRVQQLVQDLKKLTCQVATLNNNASTEGTCCPVNWVEHQDSCYWFSHSGMSWAEAEKYCQLKNAHLVVINSREEQNFVQKYLGSAYTWMGLSDPEGAWKWVDGTDYATGFQNWKPGQPDDWQGHGLGGGEDCAHFHPDGRWNDDVCQRPYHWVCEAGLGQTSQESH
For B1, the “glycan array binding signal (z-score)” value [1] was -0.232, the “glycan array binding signal (z-score)” value [2] was -0.246 and the “glycan array binding signal (z-score)” value [3] was -0.242. The “glycan array binding signal (z-score)” value [4] was -0.178, the “glycan array binding signal (z-score)” value [5] was -0.238 and the “glycan array binding signal (z-score)” value [6] was -0.247. The “glycan array binding signal (z-score)” value [7] was 3.85, the “glycan array binding signal (z-score)” value [8] was -0.247 and the “glycan array binding signal (z-score)” value [9] was -0.242. The “glycan array binding signal (z-score)” value [10] was -0.254, the “glycan array binding signal (z-score)” value [11] was -0.241 and the “glycan array binding signal (z-score)” value [12] was -0.249. For the same binder, the “glycan array binding signal (z-score)” value [13] was -0.237, the “glycan array binding signal (z-score)” value [14] was 3.6 and the “glycan array binding signal (z-score)” value [15] was 4.98. The “glycan array binding signal (z-score)” value [16] was 3.39, the “glycan array binding signal (z-score)” value [17] was 4.3 and the “glycan array binding signal (z-score)” value [18] was -0.251. For the same binder, the “glycan array binding signal (z-score)” value [19] was -0.25, the “glycan array binding signal (z-score)” value [20] was -0.252 and the “glycan array binding signal (z-score)” value [21] was 3.79. For the same binder, the “glycan array binding signal (z-score)” value [22] was -0.232, the “glycan array binding signal (z-score)” value [23] was -0.245 and the “glycan array binding signal (z-score)” value [24] was -0.242. The “glycan array binding signal (z-score)” value [25] was -0.245, the “glycan array binding signal (z-score)” value [26] was -0.049 and the “glycan array binding signal (z-score)” value [27] was 3.24. The “glycan array binding signal (z-score)” value [28] was -0.249, the “glycan array binding signal (z-score)” value [29] was -0.243 and the “glycan array binding signal (z-score)” value [30] was -0.27.
